Source: PubChem BioAssay (Broad Institute)
T_cruzi_growth-1: blocks T. cruzi growth in NIH3T3 culture | T. cruzi beta-gal in NIH3T3, GalScreen luminescence, 90 h | AID 624255 | hit rate 5.9% among 77,000 | inhibition, % at 8.34 µM;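 active means mean inhibition above about 93%, with at least 55% of replicates each passing it, limit read from the data, passing the limit was not always enough; inconclusive means only one of those two conditions holds; inactive means neither condition holds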
Pf_Dd2_inh: P. falciparum Dd2 growth inhibition | SYBR Green, 72 h; active compounds read low | activity change, % at 10 µM | hit rate 2.3% among 94,000 | AID 1159554; in the data active means activity change below about -80%; inconclusive means no clear call, values can overlap the other calls
C_diff_HTS: C. difficile growth inhibition | hit rate 0.25% among 86,000 | growth activity, negative = inhibition, % at 16 µg/mL (by protocol) | Clostridium difficile clinical isolate growth, OD600, 24 h; active compounds read low;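 active means mean growth activity at or below -80% and every replicate also at or below -80%; inconclusive means mean at or below -80% but some replicate above -80%; inactive means mean growth activity above -80%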;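 further: 0% = DMSO wells and -100% = levofloxacin 16 µg/mL wells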
T_cruzi_growth-2: Trypanosoma cruzi proliferation inhibition; shares compounds with T_cruzi_growth-1; inhibition, % at 8.35 µM; T. cruzi beta-gal in NIH3T3, GalScreen luminescence, 90 h; hit rate 72% among 5,600;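 active means mean replicate inhibition above about 95% and at least 55% of replicates individually reaching it, limit read from the data; inconclusive means only one of the two criteria is met; inactive means neither criterion is met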
T_cruzi_growth-3: inhibitors of T. cruzi proliferation; shares compounds with T_cruzi_growth-1; T. cruzi beta-gal in NIH3T3, GalScreen luminescence, 90 h; hit rate 21% among 5,600; AID 651740; inhibition, % at 2.09 µM;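 active means mean inhibition above about 95%, with at least 55% of replicates also reaching it, limit read from the data; inconclusive means meets just one of the two conditions; inactive means meets neither condition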;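 further: plate controls were neutral control median for no effect and positive control median for full effect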
3T3_cytotox: kills mouse NIH/3T3 fibroblasts; hit rate 14% among 5,600; cytotoxicity (signal decrease), % at 8.35 µM; NIH/3T3 viability, CellTiter-Glo ATP luminescence, 90 h; shares compounds with T_cruzi_growth-1; AID 651742;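 active means mean signal decrease across replicates above about 35% based on untreated-well scatter, with enough replicates individually passing, limit read from the data; inconclusive means no rule stated though some were filed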;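 further: 0% = median of neutral control wells and 100% = median of positive control wells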
NIH3T3_tox_2: kills mouse NIH/3T3 fibroblasts; hit rate 56% among 5,600; shares compounds with T_cruzi_growth-1; NIH/3T3 viability, CellTiter-Glo ATP luminescence, 90 h; inhibition, % at 24.9 µM; AID 651744;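 active means mean loss of cell viability signal at or above a set limit, and enough replicates individually reaching it; inconclusive means meets only the mean limit or only the replicate share; inactive means meets neither condition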;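 further: 0% = median of neutral control wells and 100% = median of positive control wells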
* marks the source's active call; other numbers are inactive results; ? = inconclusive; . = not tested or not shown. The list is not random: actives were taken first. Their share in the collection is about 6.7%.

SMILES T_cruzi_growth-1 Pf_Dd2_inh C_diff_HTS T_cruzi_growth-2 T_cruzi_growth-3 3T3_cytotox NIH3T3_tox_2
CC(=O)N1[C@H](CO)[C@H](c2ccccc2)[C@H]1CN(CC1CCC1)C(=O)CN(C)C 101* 0 -8 ? 0 -23 -13
CCCNC(=O)C[C@H]1CC[C@H]2[C@H](COc3ccc(NC(=O)c4cc(C)on4)cc3C(=O)N2C)O1 52 -7 1 . . . .
CN1c2ccc(C3=CCCCC3)cc2[C@@H]2[C@@H](CCN2C(=O)C2CCC2)[C@H]1CO . -57 0 . . . .
COc1ccc2c3c(n(C)c2c1)[C@H](CO)N(C(=O)Cc1ccccn1)CC31CN(C)C1 . 11 -3 . . . .
CCCNC(=O)C[C@H]1CC[C@@H]2[C@H](COc3ccc(NC(=O)CCC)cc3C(=O)N2C)O1 0 8 -3 . . . .
O=C(Nc1ccc(F)cc1)N1C[C@@H]2[C@H](c3ccccc31)[C@H](CO)N2Cc1cocn1 -14 -18 -1 . . . .
O=C(C[C@H]1CC[C@@H]2[C@H](COC[C@@H](O)CN2S(=O)(=O)c2cccc(Cl)c2)O1)Nc1ccc(-c2ccccc2)cc1 103* -39 6 89 108* 52* 105*
O=C(NCCCN1CCOCC1)[C@H]1[C@H](CO)[C@H]2Cn3c(cccc3=O)[C@@H]1N2C(=O)C1CCCC1 . 40 2 . . . .
COc1ccccc1S(=O)(=O)N[C@H]1CC[C@H](CCn2cc(C3CCCC3)nn2)O[C@H]1CO . -5 -2 . . . .
O=S(=O)(Cc1ccccc1)N1CCCCN2[C@H](CO)[C@H](c3ccc(-c4ccccc4)cc3)[C@@H]2C1 104* -10 1 108* 30 -4 84*
COc1cccc(C#Cc2ccc([C@H]3[C@@H](C#N)N(C(=O)C4CC4)[C@@H]3CO)cc2)c1 100* -37 1 99* 107* 0 16
C[C@H](CO)N1C[C@H](C)[C@@H](CN(C)Cc2ccncc2)OCc2ccccc2-c2ccccc2C1=O ? 13 0 69 13 -3 -8
OC[C@@H]1[C@@H](c2ccc(C#Cc3cccnc3)cc2)[C@@H]2CN(Cc3ccccc3F)CCCCN12 112* -63 -3 103* 98* 36* 104*
CCC(=O)N1CC[C@@H]2[C@H]1c1cc(-c3cccc(OC)c3)ccc1N(C)[C@H]2CO 90 -5 4 . . . .
CCCNC(=O)C[C@H]1CC[C@@H]2[C@H](COC[C@@H](O)CN2C(=O)Nc2ccc(Cl)c(Cl)c2)O1 -93 -28 37 . . . .
O=C(NC1Cc2ccccc2C1)[C@@H]1[C@@H](CO)[C@@H]2Cn3c(cccc3=O)[C@@H]2N1C(=O)C1CC1 61 9 0 . . . .
C[C@@H]1CN([C@@H](C)CO)C(=O)Cc2cc(NC(=O)C3CC3)ccc2O[C@H]1CN(C)Cc1ccc(Cl)c(Cl)c1 124* -61 33 98* 33 40* 106*
C[C@H](CO)N1C[C@H](C)[C@@H](CN(C)C)Oc2cc(-c3cccc(F)c3)ccc2S1(=O)=O -18 . -4 . . . .
